What all share (experiment): HT-SELEX; high values mean tight binding
Common to all, as to conditions: protein: recombinant; vector His6-GST; dsDNA, one strand shown

The target of experiment [1] is T1, SALL4 ZFC4 WT (HT-SELEX) (Mus musculus, UniProt Q8BX22 870-940).
T1 sequence: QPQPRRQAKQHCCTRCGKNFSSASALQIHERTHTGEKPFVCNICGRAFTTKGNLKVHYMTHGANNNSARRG
Put shortly: (§1)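 Purified recombinant mouse SALL4 zinc finger cluster 4 (residues 870–940, 1 µg) was incubated with library DNA (1.5 µg first cycle, 200 ng later) in 100 µl of 10 mM Tris–HCl pH 7.5, 50 mM NaCl, poly(dI-dC) and DTT for 10 min at room temperature, with Ni2+ bead capture and reselection for up to 6 cycles in triplicate. MiSeq reads were scanned for 6-mers. Binding signal is each canonical k-mer's read fraction as fold change relative to the initial random library.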

Experiment [2] deals with T2, SALL4 ZFC4 R900W (HT-SELEX) (Mus musculus, UniProt Q8BX22 870-940, R900W).
T2 sequence: T1 sequence with R31W
In short, it runs like this: as §1

Experiment [3] deals with T3, SALL4 ZFC4 G921D (HT-SELEX) (Mus musculus, UniProt Q8BX22 870-940, G921D).
T3 sequence: T1 sequence with G52D
In short, it runs like this:
as §1

Residue numbers refer to the chain shown, from its start.

Regarding CTGTAC, the binding signal in experiment [1] was determined as 0.751 ± 0.0338 fold-change vs cycle 0; in experiment [2] it was 0.874 ± 0.0496 fold-change vs cycle 0; in experiment [3], 0.911 ± 0.0674 fold-change vs cycle 0.

Take AGATGC: the binding signal in experiment [1] came to 0.625 ± 0.0322 fold-change vs cycle 0; in experiment [2] it was 0.721 ± 0.0174 fold-change vs cycle 0; in experiment [3], 0.833 ± 0.0268 fold-change vs cycle 0.

Take AAGTCG: the values for the binding signal in experiment [1], in experiment [2] and in experiment [3] were 0.537 ± 0.0353 fold-change vs cycle 0, 0.634 ± 0.0134 fold-change vs cycle 0 and 0.747 ± 0.0488 fold-change vs cycle 0, respectively.

With AGAACC, the binding signal in experiment [1] was determined as 0.8 ± 0.0457 fold-change vs cycle 0; in experiment [2], 0.93 ± 0.0272 fold-change vs cycle 0; in experiment [3], 0.981 ± 0.014 fold-change vs cycle 0.

As for AGTGGG, the binding signal in experiment [1] came out at 0.455 ± 0.0261 fold-change vs cycle 0; in experiment [2], 0.528 ± 0.0236 fold-change vs cycle 0; in experiment [3], 0.608 ± 0.0502 fold-change vs cycle 0.

As to AGCCTG, the binding signal worked out at 0.325 ± 0.0218 fold-change vs cycle 0 in experiment [1], 0.402 ± 0.0338 fold-change vs cycle 0 in experiment [2] and 0.531 ± 0.0708 fold-change vs cycle 0 in experiment [3].

For the sequence TAGCAA, the binding signal in experiment [1] is 1.14 ± 0.0337 fold-change vs cycle 0; in experiment [2] it was 1.17 ± 0.0822 fold-change vs cycle 0; in experiment [3], 1.21 ± 0.0899 fold-change vs cycle 0.

As to ACAATG, the binding signal in experiment [1] is 1.23 ± 0.0338 fold-change vs cycle 0; in experiment [2] it was 1.34 ± 0.0389 fold-change vs cycle 0; in experiment [3], 1.32 ± 0.0407 fold-change vs cycle 0.

On to AGCTAA, for which the values for the binding signal in experiment [1], in experiment [2] and in experiment [3] were 1.15 ± 0.044 fold-change vs cycle 0, 1.26 ± 0.0399 fold-change vs cycle 0 and 1.27 ± 0.0601 fold-change vs cycle 0, respectively.

On to TGCACA, for which the binding signal in experiment [1] turned out to be 0.529 ± 0.0293 fold-change vs cycle 0; in experiment [2] it was 0.586 ± 0.0273 fold-change vs cycle 0; in experiment [3] it was 0.698 ± 0.0457 fold-change vs cycle 0.

As to GTATAA, the figures for the binding signal in experiment [1], in experiment [2] and in experiment [3] were 2.08 ± 0.124 fold-change vs cycle 0, 1.96 ± 0.165 fold-change vs cycle 0 and 1.74 ± 0.197 fold-change vs cycle 0, respectively.

In the case of ATAAGA, the results for the binding signal in experiment [1], in experiment [2] and in experiment [3] were 2.45 ± 0.123 fold-change vs cycle 0, 2.3 ± 0.143 fold-change vs cycle 0 and 1.92 ± 0.245 fold-change vs cycle 0, respectively.

In the case of CAGTAC, the binding signal in experiment [1] came out at 0.772 ± 0.0398 fold-change vs cycle 0; in experiment [2], 0.92 ± 0.0398 fold-change vs cycle 0; in experiment [3], 0.957 ± 0.0386 fold-change vs cycle 0.

Take TCACAA: the binding signal in experiment [1] was found to be 1.2 ± 0.0727 fold-change vs cycle 0; in experiment [2] it was 1.32 ± 0.0623 fold-change vs cycle 0; in experiment [3], 1.29 ± 0.11 fold-change vs cycle 0.

Take GGAGAC: the values for the binding signal in experiment [1], in experiment [2] and in experiment [3] were 0.471 ± 0.0075 fold-change vs cycle 0, 0.574 ± 0.0262 fold-change vs cycle 0 and 0.671 ± 0.0455 fold-change vs cycle 0, respectively.

In the case of GCAACA, the binding signal in experiment [1] is 0.54 ± 0.0464 fold-change vs cycle 0; in experiment [2], 0.629 ± 0.0238 fold-change vs cycle 0; in experiment [3], 0.72 ± 0.0281 fold-change vs cycle 0.

As for TCTAAA, the binding signal in experiment [1] turned out to be 1.79 ± 0.0986 fold-change vs cycle 0; in experiment [2] it was 1.85 ± 0.144 fold-change vs cycle 0; in experiment [3], 1.67 ± 0.161 fold-change vs cycle 0.

In the case of AACGAA, the binding signal in experiment [1] turned out to be 1.15 ± 0.0599 fold-change vs cycle 0; in experiment [2], 1.28 ± 0.0641 fold-change vs cycle 0; in experiment [3] it was 1.24 ± 0.054 fold-change vs cycle 0.

In the case of ATCTGA, the binding signal was 1.33 ± 0.0639 fold-change vs cycle 0 in experiment [1], 1.39 ± 0.0686 fold-change vs cycle 0 in experiment [2] and 1.35 ± 0.119 fold-change vs cycle 0 in experiment [3].

With CTAGAA, the binding signal in experiment [1] turned out to be 1.25 ± 0.0695 fold-change vs cycle 0; in experiment [2], 1.37 ± 0.0276 fold-change vs cycle 0; in experiment [3] it was 1.3 ± 0.11 fold-change vs cycle 0.

Take GTGAAA: the binding signal in experiment [1] stood at 1.16 ± 0.0303 fold-change vs cycle 0; in experiment [2], 1.27 ± 0.0355 fold-change vs cycle 0; in experiment [3], 1.19 ± 0.0481 fold-change vs cycle 0.

On to GTCAAA, for which the binding signal in experiment [1] came to 0.9908 ± 0.00315 fold-change vs cycle 0; in experiment [2] it was 1.12 ± 0.0182 fold-change vs cycle 0; in experiment [3] it was 1.13 ± 0.0122 fold-change vs cycle 0.

For the sequence AGCAAG, the binding signal in experiment [1] was 0.735 ± 0.0328 fold-change vs cycle 0; in experiment [2] it was 0.837 ± 0.0375 fold-change vs cycle 0; in experiment [3], 0.888 ± 0.035 fold-change vs cycle 0.

On to ATTCAC, for which the binding signal in experiment [1] was 1.32 ± 0.0734 fold-change vs cycle 0; in experiment [2] it was 1.45 ± 0.0876 fold-change vs cycle 0; in experiment [3], 1.38 ± 0.121 fold-change vs cycle 0.

For the sequence CCAATC, the figures for the binding signal in experiment [1], in experiment [2] and in experiment [3] were 0.76 ± 0.0281 fold-change vs cycle 0, 0.854 ± 0.0448 fold-change vs cycle 0 and 0.933 ± 0.0316 fold-change vs cycle 0, respectively.

For ATTGAG, the figures for the binding signal in experiment [1], in experiment [2] and in experiment [3] were 1.27 ± 0.0638 fold-change vs cycle 0, 1.38 ± 0.0358 fold-change vs cycle 0 and 1.36 ± 0.122 fold-change vs cycle 0, respectively.

As for ACTACC, the values for the binding signal in experiment [1], in experiment [2] and in experiment [3] were 0.799 ± 0.0371 fold-change vs cycle 0, 0.948 ± 0.0381 fold-change vs cycle 0 and 0.968 ± 0.0334 fold-change vs cycle 0, respectively.

As for TAGTAA, the binding signal in experiment [1] amounted to 2.21 ± 0.0521 fold-change vs cycle 0; in experiment [2], 2.24 ± 0.0692 fold-change vs cycle 0; in experiment [3], 1.89 ± 0.181 fold-change vs cycle 0.

Take TCAACA: the binding signal in experiment [1] stood at 1.19 ± 0.0385 fold-change vs cycle 0; in experiment [2], 1.35 ± 0.0647 fold-change vs cycle 0; in experiment [3], 1.3 ± 0.0976 fold-change vs cycle 0.

Regarding CCAGAA, the binding signal was found to be 0.726 ± 0.028 fold-change vs cycle 0 in experiment [1], 0.821 ± 0.0147 fold-change vs cycle 0 in experiment [2] and 0.852 ± 0.0285 fold-change vs cycle 0 in experiment [3].

For the sequence GAAGGA, the values for the binding signal in experiment [1], in experiment [2] and in experiment [3] were 0.959 ± 0.0373 fold-change vs cycle 0, 1.11 ± 0.0789 fold-change vs cycle 0 and 1.08 ± 0.0796 fold-change vs cycle 0, respectively.

As for CGAACC, the binding signal in experiment [1] was determined as 0.34 ± 0.0157 fold-change vs cycle 0; in experiment [2] it was 0.416 ± 0.00929 fold-change vs cycle 0; in experiment [3] it was 0.549 ± 0.0764 fold-change vs cycle 0.

As to CAAGGA, the binding signal in experiment [1] was 0.866 ± 0.0298 fold-change vs cycle 0; in experiment [2] it was 1.02 ± 0.0119 fold-change vs cycle 0; in experiment [3], 1.01 ± 0.0394 fold-change vs cycle 0.

Regarding CCATGA, the values for the binding signal in experiment [1], in experiment [2] and in experiment [3] were 0.874 ± 0.0255 fold-change vs cycle 0, 0.938 ± 0.011 fold-change vs cycle 0 and 1.01 ± 0.0502 fold-change vs cycle 0, respectively.

For the sequence ACGGAT, the binding signal was 0.764 ± 0.0238 fold-change vs cycle 0 in experiment [1], 0.855 ± 0.00544 fold-change vs cycle 0 in experiment [2] and 0.887 ± 0.0254 fold-change vs cycle 0 in experiment [3].

On to CGATCC, for which the binding signal in experiment [1] amounted to 0.359 ± 0.0529 fold-change vs cycle 0; in experiment [2], 0.43 ± 0.0262 fold-change vs cycle 0; in experiment [3] it was 0.584 ± 0.0363 fold-change vs cycle 0.

Turning to ATCCAT, the binding signal turned out to be 1.62 ± 0.0994 fold-change vs cycle 0 in experiment [1], 1.54 ± 0.0869 fold-change vs cycle 0 in experiment [2] and 1.44 ± 0.0984 fold-change vs cycle 0 in experiment [3].

As for AGATAG, the binding signal in experiment [1] was determined as 1.35 ± 0.0403 fold-change vs cycle 0; in experiment [2] it was 1.5 ± 0.0704 fold-change vs cycle 0; in experiment [3] it was 1.43 ± 0.117 fold-change vs cycle 0.

As to GATTCA, the binding signal in experiment [1] was 1.35 ± 0.0551 fold-change vs cycle 0; in experiment [2], 1.38 ± 0.0852 fold-change vs cycle 0; in experiment [3], 1.33 ± 0.0688 fold-change vs cycle 0.

With CGGTAG, the binding signal is 0.351 ± 0.018 fold-change vs cycle 0 in experiment [1], 0.418 ± 0.01 fold-change vs cycle 0 in experiment [2] and 0.514 ± 0.0341 fold-change vs cycle 0 in experiment [3].

As to AGTGAC, the binding signal was determined as 0.776 ± 0.012 fold-change vs cycle 0 in experiment [1], 0.91 ± 0.0317 fold-change vs cycle 0 in experiment [2] and 0.973 ± 0.0424 fold-change vs cycle 0 in experiment [3].

Regarding ACGGAC, the binding signal in experiment [1] is 0.337 ± 0.0313 fold-change vs cycle 0; in experiment [2] it was 0.425 ± 0.0312 fold-change vs cycle 0; in experiment [3] it was 0.526 ± 0.0575 fold-change vs cycle 0.
